Test results as given in PubChem BioAssay (NCI).
The panel holds about 83,000 compounds, 20% with a hit somewhere; the sample as a whole holds those more often.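 Note: values are percent growth. 100 is the growth of untreated cells, values between 100 and 0 indicate rising inhibition; between -100 and 0 indicates cell death.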 Values without a mark were called inactive. Calls of active or inactive are those of the source. How the source made its calls: active means growth percent below 10; inactive means the rest.

Tests used:
Assay in all cases: NCI-60 one-dose screen, 48 h (100 = growth as untreated, 0 = no growth, -100 = all killed)
Settings in all cases: 10 µM
[1] = tested on: RPMI-8226 leukemia
[2] = tested on: OVCAR-8 ovarian
[3] = tested on: OVCAR-5 ovarian
[4] = tested on: SK-OV-3 ovarian
[5] = tested on: IGROV1 ovarian
[6] = tested on: OVCAR-3 ovarian
[7] = tested on: HS 578T breast
[8] = tested on: NCI/ADR-RES ovarian
[9] = tested on: T-47D breast
[10] = tested on: OVCAR-4 ovarian

Row | Structure (SMILES) | growth [1] | growth [2] | growth [3] [%] | growth [4] | growth [5] | growth [6] | growth [7] | growth [8] | growth [9] | growth [10]
1 | O=C1/C(=C\c2ccc(Br)cc2)CN(C(=O)c2ccccc2F)C/C1=C\c1ccc(Br)cc1 | -37.7% (active) | 1.47% (active) | 69.4 | 27.2% | -31.4% (active) | -52.6% (active) | 24.1% | 12.7% | 53.3% | 
2 | COc1ccc(Cl)cc1C(=O)Nc1nc2ccc(Cl)cc2s1 | 80.5% | 88.9% | 124 | 91.9% | 65.9% | 103% | 102% | 102% | 47.2% | 
3 | CN1CCC2(CC1)NC(=O)c1c(c3ccc(Cl)c(Cl)c3n1C)C2C#N (configuration not stated) | 80.4% | 80.8% | 67.7 | 86.1% | 73.4% | 76% | 71.1% | 82.4% | 81.3% | 
4 | COc1cc(Cc2cc(-c3ccc(Cl)cc3)n[nH]c2=O)ccc1O | 47.9% | 92.6% | 115 | 98.6% | 112% | 96.1% | 73.2% | 126% | 91% | 
5 | CCN1CCCC1CNC(=O)c1ncc(-c2ccc(C(F)(F)F)cc2)c(NC2CCCCCC2)n1 (configuration not stated) | 58.9% | 74% | 101 | 89.9% | 77% | 79.5% | 92.1% | 89.7% | 78.9% | 
6 | Nc1nccc(Nc2ccccc2)n1 | 96.6% | 100% | 95.9 | 109% | 127% | 114% | 107% | 111% | 112% | 
7 | O=C(O)c1ccc(P(=O)(O)O)c([N+](=O)[O-])c1 | 102% | 98% | 107 | 107% | 119% | 111% | 104% | 108% | 104% | 
8 | Cc1ccc(CC#N)cc1C | 134% | 78.3% | 88.8 | 117% | 74.9% | 95.4% | 173% | 106% | 98.4% | 
9 | COc1cc(OC)cc(-c2cncn2-c2ccc(-c3nc4cc(OC)cc(OC)c4s3)cc2)c1 | 44.6% | 80.7% | 99.9 | 70.5% | 56.1% | 20.3% | 50.3% | 21.2% | 62.8% | 
10 | CN(C)CCCn1c(=O)c2ccccc2c2cnc3[nH]ccc3c21 | -23.6% (active) | 6.28% (active) | 19.5 | 4.51% (active) | 9.28% (active) | 17.9% | 24.8% | 26.5% | -11.3% (active) | 
11 | O=C(CNC(=O)OCc1ccccc1)NCC(=O)Oc1ccc([N+](=O)[O-])cc1 | 112% |  | 109 | 100% | 109% | 111% | 137% | 96.2% | 103% | 99.2%
12 | O=C(Nc1ccc(Cl)c([N+](=O)[O-])c1)Nc1nc2ccccc2s1 | 7.17% (active) | 85.3% | 103 | 84.9% |  | 79.5% | 103% | 80.9% | 36.8% | 
13 | CCOCCOCCOCCOCCOCCOCCOCCOCCOCCO (tested in a mixture with another compound) | -33.3% (active) | 5.89% (active) |  | 38.2% | 30.2% | -16.8% (active) | 39.6% | 55.7% | 16.6% | 21.3%
14 | CN(C)c1ccc(Cc2ccc(N(C)C)cc2Cl)c(Cl)c1 | 81.1% | 101% | 99.6 | 103% | 90.7% | 94.9% |  | 101% | 87.1% | 
15 | CN(Cc1ccccc1)Cc1ccc([N+](=O)[O-])cc1I | 91.9% | 102% | 93.7 | 94.9% | 92.5% |  | 95.4% | 103% | 93.9% | 
16 | Nc1ncn(C2OC(CO)C(O)C2O)c(=O)n1 (configuration not stated) | -25.4% (active) |  | 85.9 | 12.3% | -39.8% (active) | -13.7% (active) | 3.64% (active) | 15.1% | 10.6% | -30.3% (active)
17 | Cc1cc(O)c(C(C)(C)C)cc1Sc1cc(C(C)(C)C)c(O)cc1C | 12.8% | 73.6% | 90.4 | 65.3% | 39.1% | 29.3% |  | 30.7% | 18.6% | 
18 | COc1ccc2c(c1)nc(N)c1c3cccnc3cn21 | 34.3% | 4.95% (active) |  | 9.24% (active) | 17.8% |  | 43.1% | -2.31% (active) | 62.6% | 
19 | COc1cc(Cl)cc(-c2nn(-c3cccc(NC(=O)c4ccc(N5CCOCC5)c(C(F)(F)F)c4)c3)cc2-c2ccncc2)c1 | 25.2% |  | 78.4 | 75.7% | 96.5% | 69.4% | 40.7% | 46.1% | 49.2% | 67.9%
20 | COc1ccc(C2CC(c3ccc(N(C)C)cc3)=NN2c2ccc(S(N)(=O)=O)cc2)cc1 (configuration not stated) | 34.1% | 42.3% | 84.3 | 70.3% | 56.6% | 54.7% | 96.7% |  | 36.9% | 
21 | Fc1ccc2nc(-c3nc(-c4ccccc4)n4ccccc34)[nH]c2c1 | -25.9% (active) |  | 55.9 | -43.2% (active) | 1.27% (active) | 0.252% (active) | -5.1% (active) | -13.1% (active) | -0.867% (active) | -71.2% (active)
22 | CCN(CC)CCNC(=O)c1ccc(NC(C)=O)cc1 | 112% | 106% |  | 102% | 112% | 121% | 99.8% | 96.9% | 99.7% | 108%
23 | COC(=O)C1(C)Cc2cc(OC(C)=O)c(OC(C)=O)cc2N1 (configuration not stated) | 23.6% |  | 118 | 98.4% | 27.1% | 67.2% | 88.7% | 80.6% | 42.6% | 57.8%
24 | COc1cc(NC(=O)CCSc2nc3ccc(C)cc3c(=O)n2Cc2ccccc2)cc(OC)c1OC | 83.8% |  | 94.2 | 30.2% | 110% | 67.9% | 6.72% (active) | 83.8% | 65.6% | -32.1% (active)
25 | CCc1ccc2c(c1)N(CCO)C1=C(C(=O)OC1)C2c1ccccc1 (configuration not stated) | 101% |  | 93.9 | 94.9% | 95.8% | 111% | 125% | 78.7% | 95.6% | 104%
26 | COc1ccc(-c2nn(-c3cccc(NC(=O)c4ccc(N5CCOCC5)c(C(F)(F)F)c4)c3)cc2-c2ccncc2)cc1Cl | 14.6% |  | 73.1 | 83.5% | 94.3% | 83.3% | 41.1% | 52.7% | 68.1% | 92.3%
27 | Cc1c(Cl)cccc1NC(=O)c1sc2nc3c(cc2c1N)C(=O)CCC3 | 5.08% (active) |  | 31.8 | 14.4% | 9.61% (active) | -40.1% (active) | 17.1% | 2.57% (active) | 54.5% | 40.4%
28 | CC1(C)CCC(=NNC(N)=S)CC1 | 103% |  | 109 | 117% | 116% | 112% | 103% | 105% | 95.2% | 112%
29 | COc1cc([C@@H]2c3cc4c(cc3C(Br)[C@H]3COC(=O)[C@H]23)OCO4)cc(OC)c1OC (some centres not stated) | -25.8% (active) | -27.5% (active) | 24.7 | -18.4% (active) | -21% (active) | -81.5% (active) |  | -45.9% (active) | 31.3% | 
30 | NC(=O)SCC(=O)Nc1ccc(S(N)(=O)=O)cc1 | 108% | 104% |  | 108% | 112% | 107% | 99.6% | 105% | 98.2% | 106%
